ALR H2O2 inh: inhibitors of human sulfhydryl oxidase ALR | P55789 | purified ALR, DTT oxidation, H2O2 HRP-luminol luminescence | inhibition, % (concentration not given with the values) | 290,000 compounds, 3.8% hits;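 active = mean replicate inhibition above about 79%, with every replicate also reaching it, limit read from the data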
Target sequence (P55789 whole entry, looked up): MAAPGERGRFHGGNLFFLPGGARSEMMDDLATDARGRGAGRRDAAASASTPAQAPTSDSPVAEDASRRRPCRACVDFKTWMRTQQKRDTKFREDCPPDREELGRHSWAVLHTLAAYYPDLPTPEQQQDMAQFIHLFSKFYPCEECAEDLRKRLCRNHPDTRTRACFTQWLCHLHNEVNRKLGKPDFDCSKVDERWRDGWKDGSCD
CFTR F508del cor: correctors of CFTR F508del function in bronchial epithelial cells; CFBE cells, YFP halide quenching; stimulated with forskolin plus potentiator P3; % fluorescence drop versus neutral controls; activity (quench increase), % at 7.58 µM; 350,000 compounds, 0.36% hits;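 active = mean added fluorescence quench of at least 8% versus neutral control, with both replicates also reaching 8%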;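 note: cells transiently co-express mutant CFTR-F508del with the halide-sensitive YFP; corrector assay measuring rescue of mutant channel to the surface after 24 h compound exposure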
NSD2 HMT inh: blocks human histone methyltransferase NSD2 | O96028 | inhibition, % at 12.5 µM | NSD2 peptide methylation, AlphaScreen, 120 min | 310,000 compounds, 0.54% hits; in the data active = inhibition above about 50%
PglD DTNB: blocks C. jejuni PglD acetyltransferase activity. purified PglD enzyme, DTNB colorimetric CoA detection. inhibition, % at 12.5 µM. 360,000 compounds, 0.098% hits. AID 602405; in the data active = inhibition above about 16%, passing the limit was not always enough
CASP6 VEID inh: caspase-6 (human) enzyme inhibition; purified caspase-6, Z-VEID-R110 cleavage fluorescence; inhibition, % at 12.5 µM; 350,000 compounds, 0.53% hits; AID 686996;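 active = mean inhibition across replicates at least about 35%, with every replicate also reaching that limit, limit read from the data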;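 note: 0% = median of neutral control wells and 100% = no fluorescence left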
Target sequence (P55212 24-179 limits assumed): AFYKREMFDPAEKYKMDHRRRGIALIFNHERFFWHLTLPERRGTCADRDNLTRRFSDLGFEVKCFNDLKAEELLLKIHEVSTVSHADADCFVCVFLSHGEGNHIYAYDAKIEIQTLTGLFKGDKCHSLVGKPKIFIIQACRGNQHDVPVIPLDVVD
Target sequence (P55212 194-293 limits assumed): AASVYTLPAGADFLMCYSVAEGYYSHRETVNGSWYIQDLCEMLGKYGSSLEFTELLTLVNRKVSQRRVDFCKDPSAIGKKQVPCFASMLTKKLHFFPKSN
HIV Env fusion: blocks HIV Env-driven cell-cell fusion; 360,000 compounds, 1.1% hits; HeLa-JRFL Env/CEM21 cell fusion, luciferase; inhibition, % at 12.3 µM;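 active = mean replicate inhibition score of at least 50 and every replicate individually at or above 50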;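 note: 0% = plate neutral controls and 100% = maraviroc near 300 nM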
Numbers without * were called inactive; nt = no result given; [ ] = another dose, or the depositor's remark. Shown are actives, neighbours in structure and some others; about 4.1% of the full set was active somewhere.

SMILES | ALR H2O2 inh | CFTR F508del cor | NSD2 HMT inh | PglD DTNB | CASP6 VEID inh | HIV Env fusion
COc1ccc(/C=N/NC(=O)c2cccc(S(=O)(=O)N3CCCC3)c2)cc1O | 97.2* | 2.9 | 27.7 | 5.3 | 0.7 | 8.7
CCc1cccc(OCC(=O)Nc2ccc(S(=O)(=O)Nc3onc(C)c3C)cc2)c1 | 95.1* | -1.9 | nt | -2.9 | 4.5 | 14.3
CCOC(=O)C1CCN(Cc2oc(CO)cc(=O)c2O)CC1 | 90.8* | nt | 0.0 | -2.5 | nt | -48.7
CCNc1nc(NCC)n2c(SCC(=O)c3ccccc3F)nnc2n1 | 93.8* | 1.0 | 0.5 | nt | 1.1 | -3.9
Cc1ccc(C(=O)C2=C(O)C(=O)N(Cc3cccnc3)C2c2ccc(Br)cc2)o1 (stereo unspecified) | 5.2 | -2.4 | 10.3 | 3.7 | -2.8 | nt
CCCCCCCCn1ccc(=N)cc1 | -2.0 | -1.3 | -1.4 | -4.1 | -0.6 | 20.9
NC(=S)N=Nc1c(O)cc(O)c2[nH]c(=O)ccc12 | nt | -0.3 | nt | nt | 92.5* | -2.5
CCc1ccc(-c2nnn(CCC(=O)OC)n2)cc1 | 5.7 | nt | -0.9 | 8.0 | nt | 64.9*
COc1ccccc1NC(=O)C(C)OC(=O)c1cc2ccccc2[nH]1 (stereo unspecified) | -4.6 | 0.1 | 0.2 | 2.6 | 2.9 | nt
N#CC1=C(C2CC2)CC(c2ccccc2)C(C#N)=C1N (stereo unspecified) | 3.7 | nt | 1.0 | 5.8 | nt | -486.4
Cn1c(SCC(=O)Nc2ccc3[nH]c(=O)[nH]c3c2)nnc1-c1ccccc1 | -12.3 | 3.1 | 0.9 | -4.3 | 0.4 | nt
Cc1ccc(OCC(=O)Nc2ccc(S(=O)(=O)Nc3onc(C)c3C)cc2)cc1 | nt | nt | 2.8 | nt | nt | 27.7
CC(NC(=O)c1ccc(N(C)C)cc1)C(c1cccs1)N1CCN(C)CC1 (stereo unspecified) | 78.1* | nt | 2.2 | 3.9 | nt | nt
COc1cc(NC2c3ccccc3C(=O)N2Cc2ccccc2)cc(OC)c1OC (stereo unspecified) | 0.4 | 2.2 | 7.7 | -5.2 | 0.9 | 72.5*
CN(C)c1ccc(/C=C(/NC(=O)c2ccccc2Cl)C(=O)NCCN2CCOCC2)cc1 | 88.5* | -1.1 | -3.8 | -0.3 | -2.5 | 6.1
CO[C@@H]1CN(C)C(=O)c2cc(NS(C)(=O)=O)ccc2OC[C@H](C)N(CCC(F)(F)F)C[C@@H]1C | nt | -2.6 | nt | 4.0 | nt | nt
COc1ccc(CN(C)C[C@H]2Oc3ccc(NC(=O)Nc4ccc(C(F)(F)F)cc4)cc3CC(=O)N([C@H](C)CO)C[C@H]2C)cc1 | nt | 2.1 | nt | 0.5 | 1.4 | 20.5[16.7 µM]
O=C(N/N=C/c1c[nH]c2ccccc12)c1ccc(O)c(O)c1 | 99.3* | 2.5 | 19.5 | 6.5 | 1.1 | 1.0
COc1cc(NS(=O)(=O)c2ccc(NC(=S)NC(=O)C3CCCC3)cc2)nc(OC)n1 | 12.9 | nt | 5.2 | -0.3 | nt | -59.7
CC(O)(CS(=O)(=O)Cc1ccccc1Cl)C(=O)Nc1cccc(C(F)(F)F)c1 (stereo unspecified) | -5.0 | nt | 2.7 | -1.0 | nt | 19.9
Cc1cccc(C)c1NC(=O)c1ccc(-n2cnnn2)cc1 | -1.6 | nt | -7.3 | 3.0 | nt | -284.2
CN(C)CC(=O)Nc1ccc2c(c1)[C@@H]1C[C@@H](CC(=O)N3CCc4ccccc4C3)O[C@@H](CO)[C@@H]1O2 | nt | -0.5 | nt | 1.8 | -0.9 | -14.1[16.7 µM]
CNc1c2cccc(C)c2nc2c(C(=O)NCCN(C)C)cccc12 | nt | 19.4* | 10.8 | nt | -29.7 | nt
CN1CCc2c(sc3c2C(=O)NC(c2ccc(-c4ccc(Cl)cc4)o2)N3)C1 (stereo unspecified) | 90.6* | -0.8 | -2.7 | -2.8 | -7.2 | -17.2
Fc1ccc(Br)cc1C1C=C(c2ccc(Br)cc2)Nc2ncnn21 (stereo unspecified) | 90.5* | nt | 0.0 | -6.8 | -0.5 | -132.6
SMILES | ALR H2O2 inh | CFTR F508del cor | NSD2 HMT inh | PglD DTNB | CASP6 VEID inh | HIV Env fusion
O=C(NCCN1CCOCC1)/C(=C/c1ccc(Cl)cc1)NC(=O)c1ccccc1 | -16.2 | -1.7 | -3.8 | -0.1 | -2.9 | -40.8
COc1cccc(/C=N/Nc2ncnc(Cl)c2N)c1O | -4.0 | 23.2* | -1.1 | nt | -0.6 | 55.4*
Cn1cnc([N+](=O)[O-])c1Sc1ccc(Br)cc1 | 98.4* | 1.6 | -0.3 | -6.7 | 0.2 | -22.6
C[C@@H](NC(=O)C[C@H]1CC[C@H]2[C@@H](COC[C@H](O)CN2Cc2cc(F)ccc2F)O1)c1ccccc1 | nt | 3.1 | nt | -4.1 | 1.3 | 0.9[16.7 µM]
COc1ccc(/C=N/N2CCN(C)CC2)cc1O | 98.8* | nt | 0.5 | nt | nt | nt
Cc1cc(NC(=O)CSCC(=O)N2CCN(c3cccc(C(F)(F)F)c3)CC2)no1 | -2.5 | -1.9 | 1.9 | nt | 3.8 | 7.1
N#CC1=C(N)SC(N)=C(C#N)C1c1ccc([N+](=O)[O-])cc1 | 97.8* | nt | 6.3 | nt | 3.8 | -7.0
Cc1ccc2nc(SCC(=O)Nc3ccc4c(c3)OCCO4)[nH]c2c1 | 5.0 | nt | 1.9 | -0.4 | nt | -9.6

Source: PubChem BioAssay (Broad Institute)
